Reference: PubChem BioAssay (EPA / NIEHS)
Active and inactive are the calls of the source. How the source made its calls: active means hit-call score of the fitted dose curve at least 0.9, where 1 is the maximum; inactive means score below 0.9.

What follows are compounds tested on Cytochrome P450 (CYP24A1), CYP24A1 (gene 1591) (assay: LTEA_HepaRG_CYP24A1: Life Technologies and Expression Analysis (LTEA) Assay for Cytochrome P450 (CYP24A1) using HepaRG (AID 2283478)). Conditions: mRNA level, 48 h; actives raise or lower the signal.
Experimental: LTEA_HepaRG is a cell based, multiplexed-readout assay that uses HepaRG, a human liver cell line, with measurements taken at 48 hours after chemical dosing on a 96-well plate.LTEA_HepaRG_CYP24A1 is one of 102 assay component(s) measured in the LTEA HepaRG cell culture assay. It is a marker of NR mediated metabolism.Data from the assay component LTEA_HepaRG_CYP24A1 was analyzed into 1 endpoint. This assay endpoint, LTEA_HepaRG_CYP24A1, was analyzed with bidirectional fitting relative to DMSO as the negative control and baseline of activity. Using a type of inducible reporter, measures of mRNA induction for gain or loss-of-signal activity can be used to understand regulation of transcription factor activity. To generalize the intended target to other relatable targets, this assay endpoint is annotated to the cyp intended target family, where the subfamily is xenobiotic metabolism.
A total of 1060 chemcials from the ToxCast library were tested in eight-point concentration-response experiments. Cell culture and cytotoxicity assays were conducted at Thermo Fisher Scientific's Custom Services facility (Madison, WI). A single lot of human HepaRG cells (Thermo Fisher Scientific, Frederick, MD) was used for the cell culture experiments. 96-well format collagen type I coated plates of human HepaRG cells were prepared using established methods. Briefly, cryopreserved HepaRG cells were thawed, plated at a density of approximately 100,000 cells/well in HepaRG Thaw, Plate, and General Purpose media (HPRG770, Thermo Fisher Scientific), and incubated for 48 hours. 0.5% DMSO was selected as vehicle control to balance the requisite need of DMSO in HepaRG cultures to maintain differentiation (for example, baseline metabolism, proportions of hepatocytes vs. cholangiocytes), while enabling further hepatic receptor pathway activation (for example, PXR and CAR) in response to chemical exposure. 48 hours after plating, the culture medium was replaced with HepaRG Serum-Free Incudtion Media. Cells were exposed to each test chemical in duplicate and maintained in CO2 incubators for another 48 hours. Chemical plates were thawed to room temperature and 200x concentrations of treatment groups were prepared. 8-point conentration-reponse curves were made with the highest exposure at 100 uM, followed by half-log dilutions, all in 0.5% DMSO. Each test plate contained variouse controls, induction positive controls (1mM phenobarbital), cytotoxicity positive controls ([…] aflatoxin B1), vehicle controls (0.5% DMSO), and total lysis controls (0.5% DMSO). Cell morphology images were taken using an Essen IncuCyte FLR automated microscope, with six 96-well plates imaged in about 24 minutes. Images were captured and exported and JPEG files. Spent culture media was transfered to black-well plates for the LDH assay, and remaining media was sorted at -80 C for later use. Cells were treated with RLT buffer and frozen until shipped for gene expression analysis. Total RNA was isolated from the cell suspension in 75 uL of Buffer RLT (Qiagen, Germantown, MD 20874) by Quintiles/Expression Analysis (Durham, NC) using a custom isolation procedure. Total RNA from each plate well was transferred to a preamplification plate. Fluidigm's 96.96 Dynamic ArrayTM (Fluidigm, Amsterdam, the Netherlands) technology was used for gene expression analyses by quantitative reverse transcription polymerase chain reaction (qRT-PCR, performed by Quintiles/Expression Analysis, Durham, NC)89. Standard TaqManTM Assays (Applied Biosystems/ThermoFisher Scientific, Foster City, CA) were used to assess the expression of 93 genes selected based on their selectivity and sensitivity to important hepatic receptors known to be modulated by environmental chemicals; importance in human hepatocyte functionality; and hepatotoxicity. […]

| SMILES | outcome |
| --- | --- |
| COc1cc(-c2ccc(N)c(OC)c2)ccc1N | inactive |
| C=C(C)C(=O)[O][Sn]([CH2]CCC)([CH2]CCC)[CH2]CCC | inactive |
| NC(=O)O | inactive |
| CC(C)(OO)c1ccccc1 | inactive |
| CC(C)(c1ccccc1)c1ccc(O)c(C(C)(C)c2ccccc2)c1 | inactive |
| CC(C)(C)c1cc(O)ccc1O | inactive |
| CC12CC1(C)C(=O)N(c1cc(Cl)cc(Cl)c1)C2=O (centres undefined) | inactive |
| CCC(C)(C)c1ccc(O)c(C(C)(C)CC)c1 | inactive |
| C[C@]12CCC(=O)C[C@@H]1CC[C@@H]1[C@@H]2CC[C@]2(C)[C@@H](O)CC[C@@H]12 | inactive |
| CCOP(=S)(OCC)Oc1nc(Cl)c(Cl)cc1Cl | inactive |
| ClC1(Cl)C2(Cl)C3(Cl)C4(Cl)C(Cl)(Cl)C5(Cl)C3(Cl)C1(Cl)C5(Cl)C24Cl (centres undefined) | inactive |
| O=C(Nc1ccc2[nH]ccc2c1)c1cc2cc(F)ccc2n1Cc1cccc(F)c1 | inactive |
| CCN1CCC2(CC1)COc1cc3c(cc12)N(C(=O)c1ccc(-c2ccc(-c4nnc(C)o4)cc2C)cc1)CC3 | inactive |
| CN(C)N=O | inactive |
| Oc1cccc2cccnc12 | inactive |
| CCCCCCCCc1ccc(O)cc1 | inactive |
| Cc1ccccc1N | inactive |
| O=C(O)C(F)(F)C(F)(F)C(F)(F)C(F)(F)C(F)(F)C(F)(F)F | inactive |
| O=C1C2(Cl)C3(Cl)C4(Cl)C(Cl)(Cl)C5(Cl)C3(Cl)C1(Cl)C5(Cl)C24Cl (centres undefined) | inactive |
| CC(=O)[O][Hg][c]1ccccc1 | inactive |
| Cn1sc(Cl)cc1=O | inactive |
| O=[N+]([O-])c1ccc(O)c([N+](=O)[O-])c1 | inactive |
| CCC(=O)C(CC(C)N(C)C)(c1ccccc1)c1ccccc1 (centres undefined) | inactive |
| O=C(O)C(F)(F)C(F)(F)C(F)(F)C(F)(F)C(F)(F)C(F)(F)C(F)(F)C(F)(F)C(F)(F)C(F)(F)F | inactive |
| O=C(O)C(Cl)(Cl)Cl | inactive |
| CC(C)(C)CC(C)(C)c1ccc(O)cc1 | inactive |
| C=CC(=O)OCCCCCC(C)C | inactive |
| O=c1[nH]c(=O)[nH]c(=O)[nH]1 | inactive |
| ClCC(Cl)CCl | inactive |
